These sequences were tested against NUP54 (assay: pooled miR-30 sensor sort-seq; sequence = guide strand). Conditions: shRNA.
In the case of TACAGATGTAGTTTGATTCTTT, the sensor-assay potency score (higher = more potent) is reported as 0.197.
TAAATAACAACTTCTGTCTGAT showed a sensor-assay potency score (higher = more potent) of 0.552.
Sequence TTGTTGTTTCAAATGCTGCTTG has a sensor-assay potency score (higher = more potent) of 0.0156.
With TACATTTACAGTAAGGGTCTGG the sensor-assay potency score (higher = more potent) was 0.14.
Work on TAACAGATCTGCATCTATGTAA yielded a sensor-assay potency score (higher = more potent) of 0.386.
With TTCCTGTTTGATTAGGACCTGT the sensor-assay potency score (higher = more potent) was 0.0888.
TATATCTTCTAGATCGTCTTTA gave a sensor-assay potency score (higher = more potent) of 0.519.
TTATATCTTCTAGATCGTCTTT gave a sensor-assay potency score (higher = more potent) of -0.236.
In the case of TTCTAGATCGTCTTTAATGATG, the sensor-assay potency score (higher = more potent) is reported as -1.29.
For TAAACCAGTACTAGTTCCCGTT, the sensor-assay potency score (higher = more potent) was -0.284.
Sequence TAATGTAGTTTGCTGCTGCTGC has a sensor-assay potency score (higher = more potent) of 0.262.

The sequences below were run against NUTF2 in the same assay as above. Conditions: shRNA.
TGCAACTAGTCTAGCATCCAAA gave a sensor-assay potency score (higher = more potent) of -1.42.
TTTAATAGGAACATCTGGTGGA was tested, and the sensor-assay potency score (higher = more potent) was 0.705.
For TTTTGCATTACTTAAGTCTTTC, the sensor-assay potency score (higher = more potent) was -0.669.
Sequence TTCTCCTTCACTTCTTTGGGTT has a sensor-assay potency score (higher = more potent) of -0.477.
For TTCTTTAATAGGAACATCTGGT, the sensor-assay potency score (higher = more potent) was -0.647.
TTAATAGGAACATCTGGTGGAA was tested, and the sensor-assay potency score (higher = more potent) was -0.0861.
TACAACACAAACTTCTCCCGTC gave a sensor-assay potency score (higher = more potent) of 0.549.
TAATAGGAACATCTGGTGGAAC was tested, and the sensor-assay potency score (higher = more potent) was -1.27.
TACTAGAGCAACTTGTCAGTAG showed a sensor-assay potency score (higher = more potent) of 0.355.
In the case of TATCATTATCAAATAACTGGTA, the sensor-assay potency score (higher = more potent) is reported as 0.126.
TAGTAATGTTGAATGAAGCTGG was tested, and the sensor-assay potency score (higher = more potent) was 0.656.

Each sequence was assayed against NXF3 in the same assay as above. Conditions: shRNA.
With TTTTCTGACTTCAGCTCCCTGT the sensor-assay potency score (higher = more potent) was -0.506.
For TTACAGGTTGGTAACCTCTTGT, the sensor-assay potency score (higher = more potent) was 0.125.
For TTCATAGTGAAACTCAACTGGG, the sensor-assay potency score (higher = more potent) was -0.55.
With TGCTCTTCTTTGAACAACTTGA the sensor-assay potency score (higher = more potent) was -0.684.
With TTGAACAACTTGATCAGTGTGA the sensor-assay potency score (higher = more potent) was 0.976.
In the case of AATCTTGCCACTGACATTCTTC, the sensor-assay potency score (higher = more potent) is reported as -0.451.
TTCTTCAACATCTCAGATCCAA showed a sensor-assay potency score (higher = more potent) of 0.0512.
TAATTTGGGGAACAATTCCAGG was tested, and the sensor-assay potency score (higher = more potent) was -1.33.
In the case of TTGACAAAGATTGATATCTTTT, the sensor-assay potency score (higher = more potent) is reported as -1.25.
Sequence TTGCTCTTCTTTGAACAACTTG has a sensor-assay potency score (higher = more potent) of -0.818.
In the case of TGCATCTCCATCTTGCTGCTGA, the sensor-assay potency score (higher = more potent) is reported as -0.136.
With TTATCTGCTCCACCTTTTCTGA the sensor-assay potency score (higher = more potent) was -1.35.

Each sequence was assayed against NXF5 in the same assay as above. Conditions: shRNA.
With TTACATAGGCAGACTGGTCCGA the sensor-assay potency score (higher = more potent) was 0.61.
ATTTCTTTCAGTGATCTTCAGG showed a sensor-assay potency score (higher = more potent) of -1.08.
Sequence TACAGTTTGTTGTTGCACAAGT has a sensor-assay potency score (higher = more potent) of -0.398.
TTTCTTTCAGTGATCTTCAGGG was tested, and the sensor-assay potency score (higher = more potent) was 0.16.
Work on TTGAAGTACTTGCACAAGTTGC yielded a sensor-assay potency score (higher = more potent) of -0.882.
In the case of TCTTTCAGTGATCTTCAGGGTG, the sensor-assay potency score (higher = more potent) is reported as -0.168.
Further: reference of the scale not given here.
